These results are taken from PubChem BioAssay (Tox21).

Records with an inconclusive call do not appear. A structure can be active in one record and inactive in another. Calls of active or inactive are those of the source. Unless noted, calls come from the whole dose curve; as a rule, active = well fitted curve in the direction sought with a large enough effect in the repeat runs; inconclusive = weak or mixed curves; inactive = no such curve, though single readings can be large; an effect the other way counts as inactive or inconclusive.

Experiment [1] is described as follows: A CellTox Green Cytotoxicity Assay to monitor cytotoxicity in HepG2 cells - 8 hour (AID 1224890). Note: nearly all actives have a fitted effect of over 45% in size. An outline of the steps: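 Continuous culture of HepG2 cells with a membrane-impermeant DNA dye; rising fluorescence marks dead cells. Compound exposure lasted up to 40 h at 37 C, with reads every 8 h from 0 h.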
Experiment [2] can be described thus: qHTS assay to identify small molecule antagonists of the androgen receptor (AR) signaling pathway using the MDA cell line in the presence of 0.5 nM R1881 - cell viability counter screen (AID 1259242). Note: nearly all actives have a fitted effect of over 45% in size. Note: potency is the fitted concentration of half-maximal effect. An outline of the steps:
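Fluorescence from CellTiter-Fluor, which reports protease activity of live cells, was read 30 min after reagent addition to MDA-kb2 cells that had been incubated 16 hr with compound and 0.5 nM R1881.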

For experiment [3], the target named is Estrogen receptor (Homo sapiens) (UniProt P03372). Briefly: qHTS assay to identify small molecule antagonists of the estrogen receptor alpha (ER-alpha) signaling pathway using the BG1 cell line in the presence of 0.1 nM 17-beta-estradiol (AID 1259244). Note: nearly all actives have a fitted effect of over 50% in size. Note: potency is the fitted concentration of half-maximal effect. In outline: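 Quantitative high-throughput screen in VM7Luc4E2 cells: compound plus 0.1 nM E2 (final), 22 h, 37C, 5% CO2; ONE-Glo added, 30 min room temperature, luminescence measured.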

Experiment [4] is described as follows: qHTS assay to identify small molecule HDAC inhibitors (AID 1259364). Note: nearly all actives have a fitted effect of over 45% in size. Note: potency is the fitted concentration of half-maximal effect. An outline of the steps:
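Endogenous HDAC class I/II activity was measured in wild-type HCT-116 cells by HDAC-Glo luminescence after 2 h compound treatment.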

A short description of experiment [5]: qHTS assay to identify small molecule HDAC inhibitors - cell viability counter screen (AID 1259365). Note: nearly all actives have a fitted effect of over 50% in size. Note: potency is the fitted concentration of half-maximal effect. In outline:
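CellTiter-Glo luminescence (30 min, room temperature) reported viability after a 2 h compound exposure at 37 C. Cells: wild-type HCT-116, 1,500 per well, seeded the night before.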

Experiment [6] can be described thus: qHTS assay to identify small molecule agonists of the sonic hedgehog signaling (Shh) pathway - cell viability counter screen (AID 1259366). Note: nearly all actives have a fitted effect of over 50% in size. Note: potency is the fitted concentration of half-maximal effect. In outline: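 Cytotoxicity counter screen: CellTiter-Fluor reagent added after 23 h compound exposure, then 1 h at 37C and fluorescence read. Cells were 3T3 Gli1-Luc, seeded 2,000 per well and dosed 4 h post-plating.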
Experiment [7] can be described thus: qHTS assay to identify small molecule antagonists of the sonic hedgehog signaling (Shh) pathway - cell viability counter screen (AID 1259367). Note: nearly all actives have a fitted effect of over 55% in size. Note: potency is the fitted concentration of half-maximal effect. In outline:
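After a 4 hr settling period, 3T3 Gli1-Luc cells were treated with DMSO-dissolved chemicals and conditioned medium, kept 24 hr at 37C in 5% CO2, and assayed for viability by CellTiter-Fluor fluorescence following 1 hr reagent incubation.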

A short description of experiment [8]: qHTS assay to identify small molecule antagonists of the estrogen receptor alpha (ER-alpha) signaling pathway using the BG1 cell line in the presence of 0.1 nM 17-beta-estradiol - cell viability counter screen (AID 1259241). Note: nearly all actives have a fitted effect of over 40% in size. In outline: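 Cytotoxicity counter-screen: live-cell protease activity measured by fluorescence (30 min reagent step) in the same wells. Cells were VM7Luc4E2 with endogenous ER-alpha and ERE-driven luciferase, treated 22 hr at 37C alongside 0.1 nM 17beta-estradiol final.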

Experiment [9] is described as follows: qHTS assay to identify small molecule phospholipidosis (PLD) inducers (AID 1259344; active = well fitted curve in the direction sought with a large enough effect; an effect the other way counts as inactive or inconclusive). An outline of the steps: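 HepG2 cells grown on collagen I take up LipidTOX Red while exposed to compound for 24 h; after fixation they are imaged at 20x and pit metrics are extracted.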
The target in experiment [10] is Androgen receptor (Homo sapiens) (UniProt P10275). Briefly: qHTS assay to identify small molecule antagonists of the androgen receptor (AR) signaling pathway using the MDA cell line in the presence of 0.5 nM R1881 (AID 1259243). Note: nearly all actives have a fitted effect of over 50% in size. Note: potency is the fitted concentration of half-maximal effect. An outline of the steps:
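Inhibition of R1881 (0.5 nM final) induced reporter signal was measured in human MDA-kb2 cells; note the MMTV promoter also responds to GR. Exposure lasted 16 hr at 37C.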
% is set by controls: 0 for no effect and ±100 for the full control effect.

Androgen receptor (Homo sapiens), sequence (P10275 whole entry, looked up): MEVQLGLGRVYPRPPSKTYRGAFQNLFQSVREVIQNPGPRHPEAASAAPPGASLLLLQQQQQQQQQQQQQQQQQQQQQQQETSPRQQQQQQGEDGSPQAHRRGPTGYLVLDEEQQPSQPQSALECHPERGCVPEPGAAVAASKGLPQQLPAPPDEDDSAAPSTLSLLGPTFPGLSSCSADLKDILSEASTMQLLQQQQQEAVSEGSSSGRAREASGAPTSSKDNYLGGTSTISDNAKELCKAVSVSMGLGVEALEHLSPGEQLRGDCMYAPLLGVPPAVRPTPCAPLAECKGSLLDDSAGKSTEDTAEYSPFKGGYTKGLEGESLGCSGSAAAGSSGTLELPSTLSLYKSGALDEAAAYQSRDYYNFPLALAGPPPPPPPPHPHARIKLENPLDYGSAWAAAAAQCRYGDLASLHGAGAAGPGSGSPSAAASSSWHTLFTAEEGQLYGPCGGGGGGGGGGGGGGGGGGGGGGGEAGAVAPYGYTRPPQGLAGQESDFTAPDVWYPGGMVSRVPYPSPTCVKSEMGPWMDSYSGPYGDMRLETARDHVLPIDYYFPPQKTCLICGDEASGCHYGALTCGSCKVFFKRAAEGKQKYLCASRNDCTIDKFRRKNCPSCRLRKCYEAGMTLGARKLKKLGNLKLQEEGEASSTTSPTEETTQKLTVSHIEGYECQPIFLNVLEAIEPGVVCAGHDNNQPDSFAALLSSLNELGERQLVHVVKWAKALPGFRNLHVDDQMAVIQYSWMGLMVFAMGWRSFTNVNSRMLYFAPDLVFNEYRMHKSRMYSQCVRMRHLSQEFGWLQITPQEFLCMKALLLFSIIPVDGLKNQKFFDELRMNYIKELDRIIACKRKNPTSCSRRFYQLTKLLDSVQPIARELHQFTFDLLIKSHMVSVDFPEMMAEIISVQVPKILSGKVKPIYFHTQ
Estrogen receptor (Homo sapiens), sequence (P03372 whole entry, looked up): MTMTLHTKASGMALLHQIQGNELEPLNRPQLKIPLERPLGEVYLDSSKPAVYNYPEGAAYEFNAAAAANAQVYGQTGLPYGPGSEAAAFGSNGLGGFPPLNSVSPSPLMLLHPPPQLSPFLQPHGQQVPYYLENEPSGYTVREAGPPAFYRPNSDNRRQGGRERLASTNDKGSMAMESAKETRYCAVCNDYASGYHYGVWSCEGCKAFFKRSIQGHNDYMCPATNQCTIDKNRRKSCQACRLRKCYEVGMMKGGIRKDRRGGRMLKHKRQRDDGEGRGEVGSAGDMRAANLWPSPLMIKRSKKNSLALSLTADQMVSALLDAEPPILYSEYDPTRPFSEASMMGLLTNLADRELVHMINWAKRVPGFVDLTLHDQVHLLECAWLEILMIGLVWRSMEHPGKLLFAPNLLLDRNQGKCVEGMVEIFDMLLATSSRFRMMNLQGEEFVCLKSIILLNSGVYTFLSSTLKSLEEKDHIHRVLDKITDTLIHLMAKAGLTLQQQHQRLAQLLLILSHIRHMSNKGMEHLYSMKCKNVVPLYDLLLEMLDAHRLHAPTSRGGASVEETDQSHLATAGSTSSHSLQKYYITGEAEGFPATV

As to `O=C(O)COc1ccc(Cl)cc1`, the Potency result in [1], in [2], in experiment [3], in experiment [4], in [5] and in [6] was “inactive” throughout. The Potency entry in experiment [7] was “inactive”.
For `Nc1ccc(N=Nc2ccc(-c3ccc(N=Nc4c(S(=O)(=O)O)cc5cc(S(=O)(=O)O)c(N=Nc6ccccc6)c(O)c5c4N)cc3)cc2)c(N)c1`, the Potency entry in [1], in experiment [2] and in experiment [3] was “inactive” in each case. Moreover, the Potency is 15.7 µM (active) in experiment [4], 17.6 µM (active) in [5], 17.6 µM (active) in experiment [6] and 19.7 µM (active) in experiment [7].
For the molecule `O=C(N[C@H](c1ccccc1)[C@@H]1CN2CCC1CC2)c1c(Cl)ccc(C(F)(F)F)c1Cl`, the Potency entry in [1], in experiment [8], in experiment [4] and in experiment [5] was “inactive” in each case. Moreover, the Potency in experiment [6] is 39.2 µM (active); in experiment [7], 43.9 µM (active).
With `COC(=O)C(Cl)C(=O)OC`, the Potency result in experiment [1], in [2], in experiment [3], in experiment [4], in [5] and in experiment [6] was “inactive” in each case. The molecule was classed as inactive in [9].
With `Cc1ccccc1C(=O)Nc1cccc(OC(C)C)c1`, the Potency entry in [1], in [2], in experiment [10], in experiment [3], in [4] and in experiment [5] was “inactive” each time.
`c1cc2ccc3cccc4ccc(c1)c2c34`: the Potency result in experiment [1], in experiment [2], in [3], in experiment [4], in [5] and in experiment [6] was “inactive” throughout. The Potency entry in experiment [7] was “inactive”. Besides, the Potency in [10] was 16.1 µM (active). The molecule was classed as inactive in [9].
As to `CCCCNP(N)(N)=S`, the Potency entry in [1], in experiment [2], in experiment [3], in experiment [4], in experiment [5] and in [6] was “inactive” throughout. Besides, in experiment [7], the Potency entry was “inactive”.
Regarding `C[C@]12CC[C@H]3[C@@H](CCC4=CC(=O)CC[C@@H]43)[C@@H]1CC[C@@H]2OC(=O)CCC1CCCCC1`, the Potency entry in experiment [1], in [2], in experiment [10], in [3], in experiment [4] and in experiment [5] was “inactive” each time. Further, the Potency result in experiment [6] was “inactive”.
`CN(N=O)c1ccc([N+](=O)[O-])cc1`: the Potency result in [1], in [2], in experiment [3], in experiment [4], in experiment [5] and in experiment [6] was “inactive” each time. In [7], the Potency result is “inactive”.
For the molecule `O=[N+]([O-])c1ccccc1CCl`, the Potency result in [1], in [2], in [3], in experiment [4], in [5] and in experiment [7] was “inactive” throughout.
`COCCOCCO`: the Potency entry in experiment [1], in experiment [2], in experiment [3], in experiment [4] and in experiment [5] was “inactive” throughout. For the same molecule, the call in [9] was inactive. Moreover, the Potency in experiment [7] is 61.1 µM (active).
For the molecule `CC[C@H]1C[C@H]2[C@@H]3CCC4=CC(=O)CC[C@@H]4[C@H]3CC[C@]2(C)[C@H]1O`, the Potency result in experiment [1], in experiment [2], in experiment [3], in experiment [4], in [5] and in experiment [6] was “inactive” throughout. The Potency entry in [7] is “inactive”. Moreover, the PLD induction in experiment [9] was 1.62% [at 7.66 µM] (inactive).
Consider `CO/C=C(/C(=O)OC)c1ccccc1COc1cccc(C(F)(F)F)n1`, for which the Potency result in [1], in [4], in experiment [5], in [6] and in experiment [7] was “inactive” each time. In addition, the results for the Potency in experiment [2] and in [3] were 6.85 µM (active) and 2.17 µM (active), respectively.
For `CCOP(=S)(OCC)Oc1nc(Cl)c(Cl)cc1Cl`, the Potency entry in [1], in experiment [2], in experiment [3] and in [4] was “inactive” each time. For the same molecule, the Potency was 27.4 µM (active) in experiment [10]; 48.7 µM (active) and inactive in experiment [5]; 43.4 µM (active) and inactive in [6]; 68.7 µM (active) and inactive in experiment [7].
For `c1ccoc1`, the Potency result in [1], in experiment [2], in [3], in experiment [4], in [5] and in experiment [6] was “inactive” in each case. The Potency result in experiment [7] is “inactive”.
Turning to `CCCCCCCCCCOC(=O)c1ccccc1C(=O)OCCCCCCCCCC`, the Potency result in experiment [1], in experiment [2], in [10], in experiment [3], in experiment [4] and in experiment [5] was “inactive” each time. Moreover, the Potency entry in experiment [6] and in [7] was “inactive” each time.
`Clc1ccc(C2(Cn3cncn3)CC(Br)CO2)c(Cl)c1` (centres undefined): the Potency entry in [1], in experiment [2], in experiment [4], in experiment [5] and in [7] was “inactive” each time. Further, the Potency in [3] was 68.2 µM (active).
Regarding `COP(=S)(OC)Oc1cc(Cl)c(I)cc1Cl`, the Potency entry in experiment [1], in [2], in experiment [4], in experiment [5] and in experiment [6] was “inactive” throughout. The Potency in experiment [10] was 54.5 µM (active).
Regarding `C(=NC1CCCCC1)=NC1CCCCC1`, the Potency result in [1], in experiment [4], in experiment [5], in experiment [6] and in experiment [7] was “inactive” in each case. The Potency in [2] was 8.69 µM (active); in experiment [3] it was 43.3 µM (active).
`COC1=CC(=O)O[C@@H](CCc2ccccc2)C1`: the Potency entry in experiment [1], in experiment [2] and in [5] was “inactive” each time. Further, the Potency in [10] is 40.1 µM (active).
In the case of `CC(C)=CCOc1c2occc2cc2ccc(=O)oc12`, the Potency result in experiment [1], in experiment [2], in experiment [3], in experiment [4], in experiment [5] and in [6] was “inactive” in each case. In addition, the Potency result in experiment [7] is “inactive”.
